TDP1 block – TDP1 (human) enzyme inhibition; Potency, µM (doses to about 130 µM), inactives show top-dose activity change, negative = inhibition, most hits filed as inhibitors; recombinant TDP1, AlphaScreen DNA substrate cleavage; 350,000 compounds, 0.28% hits; AID 485290; active means well fitted curve in the direction sought with a large enough effect; inconclusive means small, poorly fitted or top-dose-only effect, or another doubt; inactive means no such curve, though single readings can be large; an effect the other way counts as inactive or inconclusive; further: on the % scale 0 is the no-effect control and ±100 the full control effect; nearly all actives have a fitted effect of over 40% in size
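E. coli-derived human Tdp1, 1 nM final. Cpd preinc 15 min RT; substrate 15 nM final, 5 min RT; AS bead mix 10 ug/ml final, 10 min RT. Signal loss = tyrosine-FITC cleavage. No-enzyme wells = max signal.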
ALOX12 inh – ALOX12 (human) lipoxygenase inhibition; P18054; purified 12hLO, xylenol orange hydroperoxide absorbance; Potency, µM (titrated, usually from 108 µM), for inactives: top-dose activity change, negative = inhibition, most hits filed as inhibitors; 580,000 compounds, 1.1% hits; AID 1671190; active means well fitted curve in the direction sought with a large enough effect; inconclusive means small, poorly fitted or top-dose-only effect, or another doubt; inactive means no such curve, though single readings can be large; an effect the other way counts as inactive or inconclusive; further: on the % scale 0 is the no-effect control and ±100 the full control effect
Target sequence (P18054 whole entry, looked up): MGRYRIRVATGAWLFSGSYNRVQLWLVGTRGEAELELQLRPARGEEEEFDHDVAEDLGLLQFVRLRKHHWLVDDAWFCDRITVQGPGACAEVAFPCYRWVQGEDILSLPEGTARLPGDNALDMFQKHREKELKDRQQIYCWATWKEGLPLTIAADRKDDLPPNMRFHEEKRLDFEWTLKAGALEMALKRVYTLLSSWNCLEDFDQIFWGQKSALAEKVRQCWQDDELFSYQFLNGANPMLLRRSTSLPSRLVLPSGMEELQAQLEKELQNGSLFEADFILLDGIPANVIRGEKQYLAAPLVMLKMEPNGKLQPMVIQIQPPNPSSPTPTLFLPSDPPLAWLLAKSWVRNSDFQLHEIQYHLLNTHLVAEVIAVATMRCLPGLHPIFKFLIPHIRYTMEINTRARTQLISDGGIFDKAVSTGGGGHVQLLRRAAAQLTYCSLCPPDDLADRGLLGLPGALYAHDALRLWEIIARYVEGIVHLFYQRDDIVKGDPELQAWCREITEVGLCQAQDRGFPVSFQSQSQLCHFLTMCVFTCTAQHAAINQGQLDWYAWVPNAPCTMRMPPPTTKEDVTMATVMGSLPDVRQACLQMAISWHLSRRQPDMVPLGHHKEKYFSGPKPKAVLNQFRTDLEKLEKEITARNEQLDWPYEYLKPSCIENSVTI
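Purified human 12hLO at 150 nM in 25 mM Hepes, 0.01% Triton X-100, pH 7.0, preincubated 15 min at room temperature with compound. Reaction started with 40 uM arachidonic acid, 30 min at room temperature. Hydroperoxide measured by Fe-xylenol orange, 573/405 nm absorbance ratio.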
Rango dissoc inh – inhibitors of RanGTP-induced Rango-importin beta complex dissociation; O95149+P62826; Biochemical FRET Rango-importin beta, RanGTP-induced dissociation; Potency, µM (highest dose often 46.1 µM), for inactives: at the top dose activity change, negative = inhibition; 340,000 compounds, 0.071% hits; AID 540253; further: % of control where 0% means no effect; nearly all actives have a fitted effect of over 45% in size
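Compounds sat 5 min at room temperature with 0.1 uM Rango biosensor plus 0.25 uM importin beta, then FRET pre-read. RanGTP-RCC1 (0.6 uM Ran, 2mM GTP, 0.2 uM RCC1) added for 45 min, and the CFP/YFP post-read measured blocked complex dissociation.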
PTAP TSG101 blk – blocks PTAP/TSG101 interaction to inhibit HIV-1 budding | Potency, µM (titrated, usually from 115 µM), for the others: at the highest dose activity change, negative = inhibition, actives largely listed as inhibitors | 340,000 tested, under 10 active | Q99816 | AID 493005 | Fluorescence polarization, FITC-PTAP peptide / Tsg101 binding; active means well fitted inhibition curve with a large enough effect in the main read-out, with a control signal flat, not every such curve was filed as active; inconclusive means small, poorly fitted or top-dose-only effect, or effect the other way, or a change in a side signal; inactive means no such curve, though single readings can be large or run the other way; further: % of control where 0% means no effect
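Fluorescence polarization binding of Tsg101 binding domain (10 uM final) to FITC-labeled PTAP peptide (50 nM final) in HEPES pH 7.5 buffer with NaCl, Tween 20, EDTA, TCEP. Compounds added before peptide; binding 20 min at RT.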
Rango complex inh – Rango-importin beta binding inhibition. Q14974. Rango CFP/YFP FRET sensor + importin beta, 45 min. Potency, µM (titrated, usually from 92.2 µM), inactives show top-dose inhibition of complex formation. 340,000 compounds, 0.031% hits. AID 540263;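 further: 0% = DMSO wells and 100% = buffer wells lacking importin beta; nearly all actives have a fitted effect of over 15% in size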
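FRET biosensor (snurportin 1 IBB flanked by EYFP and cerulean), 50 nM, with compound 5 min, then 0.125 microM importin beta in PBS, 1 mM DTT, 0.02% Tween-20, 0.1% BSA. CFP/YFP ratio read after 45 min at room temperature; pre-read flags interference.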
ClpP mod – qHTS Assay for Activators of ClpP; purified B. subtilis ClpP, FRET peptide cleavage, 20 min; Potency, µM (titrated, usually from 57.5 µM), for inactives: at the highest dose activity change, negative = active; 340,000 compounds, 1.9% hits; AID 651965, 2013; active means well fitted falling curve with a large enough effect; inconclusive means small, poorly fitted or top-dose-only effect; inactive means no such curve, though single readings can be large or run the other way; further: the source files actives as falling curves though it sought activators and does not explain the sign; nearly all actives have a fitted effect of over 65% in size
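FRET quenching reversal measured ClpP activation: 10 microg/mL B. subtilis ClpP at pH 8 with the FRET-FV decapeptide, read at 430 nm after 320 nm excitation. The 20-min minus 0-min signal was scaled between DMSO/no-enzyme wells and ADEP (5.8 microM final).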
An asterisk follows results filed as active; u = inconclusive; x = no result shown; ! = not active in a repeat; [ ] = another dose, or the depositor's remark. The list is not random: actives were taken first. Their share in the collection is about 2.4%. Unless noted, the call rests on the fitted dose curve. Potency means the concentration at half of the fitted maximal effect.

SMILES	TDP1 block	ALOX12 inh	Rango dissoc inh	PTAP TSG101 blk	Rango complex inh	ClpP mod
COC(=O)[C@H](CC(C)C)NC(=O)Nc1ccc(OC)c(Cl)c1	x	-6%	x	x	x	x
NC(=O)c1nn(CC(=O)NCCc2ccccc2)c(=O)c2ccccc12	x	-5%	x	x	x	x
CCOc1ccc(C(=O)N2CCN(c3oc(-c4cccs4)nc3C#N)CC2)cc1	x	-47%	x	x	x	x
CCOCCCNC(=O)CN1C(=O)c2c(c3ccccc3n2C)C1c1ccc(OC)cc1 (configuration not stated)	6%	-26%	x	x	x	32µM*
Cc1cc(/C=C2\SC(=S)NC2=O)c(C)n1-c1ccc(O)cc1	7%	28µM*	u	4%	u	1%
Cc1ncsc1CN1CC[C@H]2C(=O)NCCCCCCN(Cc3ccncc3)[C@@H]2C1	x	147%	x	x	x	x
C[N+](C)(C)CCCC#CC#CCCC[N+](C)(C)C	x	40µM*	x	x	x	x
Cc1cc(-c2nnc(CCC(=O)NCc3cc(F)cc(C(F)(F)F)c3)o2)no1	5%	9%	-2%	-1%	-1%	28µM*
Cc1[nH]n(-c2nc3ccccc3[nH]2)c(=O)c1CCc1ccccc1	x	-15%	x	x	x	x
O=C(O)c1ccc2c(c1)C(=O)/C(=C\c1ccco1)C2=O	7.1µM*	u	-12%	-5%	u	2%
COCCCNC(=O)C1CCN(C(=O)N2CC3CC(C2)[C@H]2CCCC(=O)N2C3)CC1 (some centres not stated)	x	47%	x	x	x	x
COc1ccc(Cn2ccn3nc4c(c3c2=O)CCCC4)cc1F	x	0%	x	x	x	x
CC(C)C(=O)N1CCN(c2nc(-c3ccccc3)c3c(c2C#N)CCCC3)CC1	-4%	0%	-2%	-4%	3%	28µM*
COc1ccc(COC(=O)c2c(C)nn(-c3ccccc3)c2Cl)cc1	56µM*	-4%	-3%	2%	-5%	-1%
Cc1ccnc(NC(c2ccccc2)c2ccc3cccnc3c2O)c1 (configuration not stated)	x	u	-2%	1%	-1%	x
CN1Cc2ncnc(NCCc3ccc(F)cc3)c2CN(c2ccc(Cl)cc2)C1=O	x	71µM*	x	x	x	x
COc1ccccc1N1CCN([C@@H]2[C@H](O)[C@H](CO)O[C@@H]2CNC(=O)c2ccccc2)CC1	x	22µM*	x	x	x	x
Cc1ccc(NS(=O)(=O)c2ccc(NC(=O)C3CCCO3)cc2)cc1 (configuration not stated)	0%	-15%	9%	-1%	0%	32µM*
CC(CNC(=O)CCCNC(=O)C(C)(C)C)c1ccccc1 (configuration not stated)	x	-28%	x	x	x	x
CC1(C)CC(=O)C2=C(C1)c1c(ccc3ccccc13)NC2c1ccc(C(=O)O)cc1 (configuration not stated)	x	u	u	-17%	u	x
COc1ccc(C(=O)N2CCCC2c2nc(CCOc3ccc(F)cc3)no2)cc1 (configuration not stated)	x	8%	x	x	x	x
CCC(CC)C(=O)NC[C@@H]1C=C(C)[C@H](Cc2nc3ccc(OC)cc3[nH]2)C[C@H]1C(C)C	x	7%[176 µM]	x	x	x	x
Cc1ccc(-c2c[nH]c(=S)n2-c2ccccc2F)cc1	7%	35µM*	-3%	0%	4%	x
CCOc1ccc(CN2CCN(Cc3ccc4c(c3)c3ccccc3n4CC)CC2)cc1	-6%[12.3 µM]	u	x	x	x	20µM*
Cc1ccc(NC(NC(=O)c2cccs2)C(Cl)(Cl)Cl)cc1 (configuration not stated)	7%	u	4%	-4%	0%	-2%
SMILES	TDP1 block	ALOX12 inh	Rango dissoc inh	PTAP TSG101 blk	Rango complex inh	ClpP mod
CC(=O)Nc1ccc(NC(=O)c2cc(-c3ccco3)nc3ccccc23)cc1	x	11µM*	x	x	x	x
O=C1/C(=C/c2ccc(O)c(O)c2)Oc2cc(O)ccc21	x	11µM*	u	12%	u	2%
COc1ccccc1N1CCN(CC(O)COc2ccc3c(C)cc(=O)oc3c2)CC1 (configuration not stated)	2%	18%	-4%	1%	5%	16µM*
CCN(Cc1nccn1C)C(=O)c1coc(COc2ccc3c(c2)OCO3)n1	x	3%	x	x	x	x
CCc1ccc(NC(=O)c2ccc3c(c2)N(C)C2CCCCN2C3=O)cc1 (configuration not stated)	x	-7%	x	x	x	x
CC(C)N(C(=O)NC(=O)Nc1ccccn1)S(C)(=O)=O	-2%	-1%	10%	-1%	u	x
COC(=O)c1ccccc1NC(=S)NC(=O)c1ccc(C)cc1	-2%	35µM*	-5%	-3%	3%	-21%
C[C@H]1CN([C@@H](C)CO)S(=O)(=O)c2ccc(/C=C/c3ccccc3)cc2O[C@H]1CN(C)C(=O)NC1CCCCC1	x	0%	x	x	x	35µM*
COc1ccccc1CN(C)Cc1ccc(F)cc1	x	-3%[176 µM]	x	x	x	x
Cc1ccc(N(CC(=O)N2CCN(c3cccc(Cl)c3)CC2)S(=O)(=O)N(C)C)cc1	x	-57%	x	x	x	x
Cc1ccc(NC(=O)CN2C(=O)S/C(=C\c3cccn3-c3cccc(C(=O)O)c3)C2=O)cc1C	x	-19%	u	-8%	u	x
Cc1ccccc1NC(=O)Cc1c(O)c2ccccc2[nH]c1=O	0%	-2%	-6%	-1%	1%	16µM*
CCCC(=O)NC(=S)Nc1ccccc1C(F)(F)F	-3%	5%	12%	-3%	0%	1%
CCCCC(=O)Nc1cccc(-c2nc3ncccc3o2)c1	6%	-9%	-5%	-6%	0%	16µM*
COC(=O)CSc1nc(-c2ccccc2)cc(-c2ccco2)c1C#N	-6%	0%	2%	-3%	-2%	25µM*
CN1CCN(C(=O)c2cc3sc4ccccc4c3s2)CC1	x	4%	u	-1%	0%	x
O=C(CSc1ccccc1C(=O)O)NC12CC3CC(CC(C3)C1)C2	x	0%	-3%	-1%	4%	0%
CC(C)CNC(=O)CN1CCN(c2cccc(Cl)c2C#N)CC1	x	16%	x	x	x	x
CCn1c(SCC(=O)NCc2ccco2)nnc1-c1cccs1	50µM*	-10%	-1%	-10%	1%	-2%
Cc1ccc(C(=O)N2CCN(c3ncccn3)CC2)c(C)c1	0%	-11%	-7%	0%	3%	x
O=C(Nc1ccnn1C1CCN(Cc2ccc(OC(F)F)cc2)CC1)C1CCCC1	3%	u	-1%	0%	-2%	0%
O=C1NCCCCCN(C(=O)NC2CCCCC2)[C@H]2CCC[C@@H]12	x	8%	x	x	x	x
O=C1CCN(C(=O)[C@H](Cc2ccccc2)NS(=O)(=O)c2ccccc2)CCCOCCN1	x	43%	x	x	x	x
CCN(C(=O)COC(=O)c1oc2ccc(OC)cc2c1C)C1CCS(=O)(=O)C1 (configuration not stated)	-11%	-22%	-23%	0%	3%	8.9µM*
CCCC[C@@H]1CNC(=S)N1CCC12CC3CC(CC(C3)C1)C2	8%	35µM*	12%	-5%	3%	-1%
